For the first assay, the system named is PIK3CB.
`N#Cc1c(N2CCOCC2)sc(-c2ccn[nH]2)c1-c1ccc(Cl)cc1` came in with a Kd of 750 nM. The same measure, in the same setting: the figure for `[2H]C([2H])(c1cccc(C(F)(F)F)c1C)n1ccn2c(=O)nc(N3CCOCC3)cc12` [GSK2336394] is 51 nM; for `Cc1c(Cn2c(C)nn3c(=O)cc(N4CCOC(C)C4)nc23)cccc1C(F)(F)F` (stereo not drawn) [GSK2344444] it is 0.67 nM.

`Cc1cn2c(=O)cc(N3CCOCC3)nc2n1Cc1cccc(Cl)c1Cl` [GSK2334006] displayed a Kd of 2.4 nM. This Kd is about 3.6-fold higher than that of the molecule before. Same read-out and setting: next, `Cc1cccc(Cn2ccn3c(=O)cc(N4CCOCC4)nc23)c1` [GSK2297542]: 23 nM; `COc1ccc(COc2cc(-n3cnc4ccccc43)sc2C(N)=O)cc1` [GSK1024304]: above 10000 nM.

With `O=c1cc(N2CCOCC2)nc2n(Cc3cccc4ccccc34)ccn12` [GSK2333389], binding was put at a Kd of 2.9 nM. Same read-out and setting: next, `COc1ccc(S(=O)(=O)NC2CCN(c3cc(C)nc(Nc4cccc(C#N)c4)n3)CC2)cc1.O=C(O)C(F)(F)F` [GSK1653539]: above 10000 nM; `O=c1cc(N2CCOCC2)nc2n(Cc3cccc(F)c3)ccn12` [GSK2297430]: 55 nM. In the case of `O=c1cc(N2CCOCC2)nc2n(Cc3cccc(Cl)c3Cl)c(C3CC3)nn12` [GSK2358994], the affinity, expressed as Kd, was 0.94 nM. On the same count and under the same terms, next, `O=c1cc(N2CCOCC2)nc2n(Cc3cccc(C(F)(F)F)c3)ccn12` [GSK2297543]: 140 nM.

Another assay concerns PIK3CD.
On to `Cc1c(Cn2c(C)nn3c(=O)cc(N4CCOC(C)C4)nc23)cccc1C(F)(F)F` (stereo not drawn) [GSK2344444], for which binding was put at a Kd of 80 nM. In turn, `Cc1cn2c(=O)cc(N3CCOCC3)nc2n1Cc1cccc(Cl)c1Cl` [GSK2334006] had a Kd of 120 nM. Against the preceding molecule, the Kd is about 1.5-fold higher. The same measure, in the same setting: next, `O=c1cc(N2CCOCC2)nc2n(Cc3cccc4ccccc34)ccn12` [GSK2333389]: 150 nM. Same read-out and setting: the figure for `O=c1cc(N2CCOCC2)nc2n(Cc3cccc(Cl)c3Cl)c(C3CC3)nn12` [GSK2358994] is 820 nM.

By Kd is commonly meant the constant that tells how readily two partners part at equilibrium. A lower Kd goes with a tighter complex.

Values taken from article PMC5540273 (PLoS ONE, 2017).
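Note: kd values determined as follow-up on hits from a single-replicate KINOMEscan panel screen.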
